Data on 108 compounds can be found in PubChem BioAssay AID2551 (National Center for Advancing Translational Sciences (NCATS), 2010).

“And” between values parts separate entries of the source, which are not always exact repeats. Equal values may be shown once. The whole screen tested about 310,000 compounds, of which about 17,000 (5.5%) were called active. Inconclusive results (about 11%) are left out. Shown is part of a subset that was picked to be rich in actives. Where a call stands in place of a potency, no number is given. A number with no mark means an inactive call. Calls follow the shape of the dose curve; as a rule, active = well fitted inhibition curve with a large enough effect; inconclusive = small, poorly fitted or top-dose-only effect, or effect the other way; inactive = no such curve, though single readings can be large or run the other way.
Potency is read from the fitted curve at half-maximal effect.

For this test, the target named is Nuclear receptor ROR-gamma (Mus musculus) (UniProt P51450). Put plainly: qHTS for inhibitors of ROR gamma transcriptional activity. Also: nearly all actives have a fitted effect of over 60% in size. The following applies: Drosophila S2 Gal4-RORgamma UAS-luciferase reporter, 20 h; series mostly up to 53.6 µM. The procedure, abridged: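 Schneider cells (Drosophila), stable Gal4 DBD–ROR gamma + UAS-luc; 1 hr cmpd preincubation; Cu2+ induction 700 uM final; 20 hr ambient; luminescence.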
Sequence of Nuclear receptor ROR-gamma (Mus musculus) (P51450 whole entry, looked up, the tested form may be a part): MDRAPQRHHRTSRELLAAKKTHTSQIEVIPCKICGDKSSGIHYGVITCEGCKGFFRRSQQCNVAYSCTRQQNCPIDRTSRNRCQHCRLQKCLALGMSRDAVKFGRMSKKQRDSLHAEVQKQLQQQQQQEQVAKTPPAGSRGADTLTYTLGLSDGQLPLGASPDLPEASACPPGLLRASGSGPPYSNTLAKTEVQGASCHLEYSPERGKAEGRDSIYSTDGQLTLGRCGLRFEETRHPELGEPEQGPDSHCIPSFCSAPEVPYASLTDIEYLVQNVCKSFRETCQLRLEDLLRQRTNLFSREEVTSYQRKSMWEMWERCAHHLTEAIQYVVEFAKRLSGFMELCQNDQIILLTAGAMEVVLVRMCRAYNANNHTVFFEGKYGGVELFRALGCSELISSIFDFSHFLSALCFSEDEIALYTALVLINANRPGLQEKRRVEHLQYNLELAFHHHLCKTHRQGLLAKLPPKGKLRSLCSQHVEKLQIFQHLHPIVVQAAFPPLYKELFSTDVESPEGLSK
For orientation: Quantitative high-throughput screening tests each substance at several concentrations.
For the compound `COc1ccc(C(=O)N2CCCC(C(=O)c3ccccc3OC)C2)cc1OC` (stereo not drawn), the Potency entry was “inactive”.

Consider `Oc1ccccc1C1=NN(c2ccccc2)C(c2ccccc2)C1` (stereo not drawn), for which the Potency result was “inactive”.

In the case of `CC(C)(C)c1ccc(SCCc2ccncc2)cc1`, the Potency result was “inactive”.

`Fc1cc(Br)ccc1NC(=S)Nc1cccnc1`: the Potency result is “inactive”.

In the case of `Cc1ccccc1OCC(=O)NNC(=O)c1cc(S(=O)(=O)N(C)C)ccc1N1CCCC1`, the Potency entry was “inactive”.

Turning to `Cc1ccc2nc(N(CCN(C)C)C(=O)C3=COCCO3)sc2c1`, the Potency entry was “inactive”.

On to `Cc1ccc(OCCOc2cccc(/C=N/NC(N)=O)c2)cc1`, for which the Potency result is “inactive”.

As for `Cc1ccc(S(=O)(=O)Oc2ccc(/C=N/NC(=O)c3ccncc3)cc2)cc1`, the Potency entry is “inactive”.

On to `Cc1onc(-c2c(Cl)cccc2Cl)c1C(=O)NNC(=O)c1c(-c2c(Cl)cccc2Cl)noc1C`, for which the Potency result is “inactive”.

On to `O=C(NC(=S)N1CCN(Cc2ccccc2)CC1)c1ccccc1`, for which the Potency was 1 µM (active).

As to `COc1cccc(NC(=O)CCc2nnc3ccc(N4CCC(C)CC4)nn23)c1`, the Potency entry is “inactive”.

Turning to `S=c1[nH]ccn1-c1ccc(Cl)cc1`, the Potency is 3.55 µM (active).

As to `CC(=O)c1ccc(NC(=S)NC(=O)CC(C)C)cc1`, the Potency is 12.6 µM (active).

Regarding `COc1ccc(-n2nc3c(N4CCC(C(=O)NCc5ccccc5)CC4)nnc(C)c3c2C)cc1`, the Potency result was “inactive”.

As for `O=C(Nc1ccc(-c2cscn2)cc1)C1CCCN(Cc2ccc(CO)o2)C1` (stereo not drawn), the Potency result is “inactive”.

For `CCCCC(CCC(=O)Nc1ccc(C(=O)OCC)cc1)C(=O)O` (stereo not drawn), the Potency result is “inactive”.

For the compound `COc1ccc(C2=NOC3(CC(=O)N(c4ccc(C)cc4)C3=O)C2)cc1` (stereo not drawn), the Potency entry is “inactive”.

As for `COc1cc(N2C(=O)CSC2=S)cc(OC)c1OC`, the Potency entry is “inactive”.

In the case of `COc1cc(C(C(=O)NC2CCCC2)N(Cc2ccccc2)C(=O)c2snc(C(N)=O)c2N)ccc1O` (stereo not drawn), the Potency result was “inactive”.

As for `Cn1cc[n+](C)c1COc1ccc(C=O)cc1`, the activity change, negative = inhibition is -16.6% [at 1.91 µM].

As for `Cc1cc(SCC(=O)NCCN2C(=O)CSC2=O)nc2ccccc12`, the Potency was 11.2 µM (active).

Regarding `COc1ccc(OC)c(NC(=O)c2ccc3c(c2)C(=O)N(c2ccc(OC(C)=O)cc2)C3=O)c1`, the Potency entry is “inactive”.

In the case of `COc1cccc(CNC(=O)Cn2c(=O)oc3cc(S(=O)(=O)N4CCCCC4)ccc32)c1`, the Potency entry was “inactive”.

Regarding `COc1ccc(NC(=O)C/C(C)=N/NC(=O)c2cnccn2)cc1Cl`, the Potency entry is “inactive”.

As for `CCCn1c(NC(=O)C23CC4CC(CC(O)(C4)C2)C3)nc2ccccc21`, the Potency was 0.708 µM (active).

For `Oc1ccccc1-c1cc(-c2ccc(Cl)cc2)n[nH]1`, the Potency is 7.08 µM (active).

For `Cc1ccc(C)c(NC(=O)NNC(=O)c2ccc3ccccc3c2O)c1`, the Potency result is “inactive”.

For `Cc1nc2nc(C)c(NS(=O)(=O)c3ccc(C(C)(C)C)cc3)c(=O)n2[nH]1`, the Potency result was “inactive”.

Take `S=c1[nH]nc(-c2cccnc2)n1/N=C/C(Cl)=C\c1ccccc1`: the Potency is 8.91 µM (active).

As for `COc1ccc(S(=O)(=O)NCCOc2ccccc2)cc1F`, the Potency entry is “inactive”.

In the case of `O=C(c1ccc2nc(N3CCOCC3)sc2c1)N1CCN(c2ccc(Cl)cc2)CC1`, the Potency entry was “inactive”.

In the case of `c1ccc2[nH]c(-c3nc4ccccc4[nH]3)nc2c1`, the Potency was 10 µM (active).

Turning to `COc1ccc(-c2csc(-c3cccs3)n2)cc1OC`, the Potency entry is “inactive”.

For `COc1ccccc1C(=O)N(Cc1ccc(C)o1)C1CCS(=O)(=O)C1` (stereo not drawn), the Potency entry was “inactive”.

`Cc1cccc(C)c1NC(=O)CSc1nnc(-c2ccccc2)n1Cc1ccc2c(c1)OCO2`: the Potency entry is “inactive”.

Consider `O=C(CCn1c(=S)[nH]c2cc3c(cc2c1=O)OCO3)NCc1ccc(Cl)cc1`, for which the Potency result is “inactive”.

With `COc1ccccc1OCCNC(=O)CCNC(=O)c1ccccc1Cl`, the Potency entry is “inactive”.

`Cc1cc(NC(=O)CCC2COc3ccccc3O2)no1` (stereo not drawn): the Potency result was “inactive”.

Regarding `Cc1cc2oc(=O)cc(CN(C)Cc3ccc(OC(F)F)cc3)c2cc1Cl`, the Potency entry was “inactive”.

Take `CCOc1ccccc1NC(=O)CCc1nnc2ccc(NCc3ccco3)nn12`: the Potency result is “inactive”.

On to `Cc1nnc(NC(=O)CCCOc2ccccc2)s1`, for which the Potency entry was “inactive”.

For the compound `CC(=O)N1c2ccc(S(=O)(=O)N3CCC(C(=O)NC4CCCC(C)C4C)CC3)cc2CC1C` (stereo not drawn), the Potency result was “inactive”.

Regarding `COc1ccc(CNC(=O)C2CCN(C(=O)c3ccco3)CC2)cc1`, the Potency entry was “inactive”.

As to `CN(C)N1C(N)=C(C#N)C(c2ccc(Br)cc2)C2=C1CCCC2=O` (stereo not drawn), the Potency result was “inactive”.

On to `CCN(CC)CC(=O)c1c[nH]c2ccc(OC)cc12`, for which the Potency entry is “inactive”.

Take `COc1cc(/C=N/NC(=O)c2cc(C)n(-c3ccc(F)cc3)c2C)cc(OC)c1O`: the Potency result is “inactive”.

For the compound `CCc1ccc(-c2nn(-c3ccccc3)cc2CSC(=N)N)cc1`, the Potency is 11.2 µM (active).

For the compound `C/C(=C\C(=O)c1ccc(Br)cc1)N1CCCCC1`, the Potency result was “inactive”.

For `CCOc1cc(-c2noc(CCCC(=O)NC3CCCCC3)n2)ccc1OC`, the Potency entry is “inactive”.

Take `O=C(CN1CCC(O)(c2cccc(C(F)(F)F)c2)CC1)NCCc1ccccc1`: the Potency entry was “inactive”.

Take `CCOC(=O)C1CCCN(S(=O)(=O)c2ccc3c(c2)C(C)(C)C(=O)N3C)C1` (stereo not drawn): the Potency entry is “inactive”.

With `COCC(C)n1c(C)cc(C(=O)COc2ccc(C)nc2[N+](=O)[O-])c1C` (stereo not drawn), the Potency was 12.6 µM (active).

For the compound `Cc1ccc(C(=O)CCC(=O)N(C)CC(=O)Nc2c(Cl)cccc2Cl)cc1`, the Potency result is “inactive”.

For `COc1ccc(/C=C/C(=O)c2ccc(OC)cc2O)cc1`, the Potency was 8.91 µM (active) and 316 nM (active).

Turning to `CC(=C/c1ccccc1)/C=N/NC(=O)c1cc(C)oc1C`, the Potency was 7.08 µM (active).

With `COc1ccc(C(=O)NCCCN2CCOCC2)cc1Br`, the Potency result is “inactive”.

As to `Cc1nn(Cc2ccccc2)c(C)c1NS(=O)(=O)c1ccccc1`, the Potency entry is “inactive”.

Take `CCC(CCC(C)C1CCC2C3CC=C4CC(O)CC[C@@]4(C)C3CC[C@@]12C)C(C)C` (stereo partly drawn): the Potency result was “inactive”.

For the compound `CCn1c(SCC(=O)NC2=NCCS2)nnc1C(C)NC(=O)c1ccccc1F` (stereo not drawn), the Potency result was “inactive”.

In the case of `O=C(NCCN1CCOC1=O)C1CCC(=O)N(CCc2ccc(Cl)cc2)C1` (stereo not drawn), the Potency result is “inactive”.

Regarding `CC(=O)N(CCCN(C)C)c1nc2ccc(C)cc2s1`, the Potency entry was “inactive”.

In the case of `COCCN1C(=O)N[C@@H](CCc2ccccc2)[C@H](C(C)=O)[C@H]1C`, the Potency result was “inactive”.

Turning to `CCn1c(=S)sc2c(=O)n(CC(=O)Nc3cccc(Br)c3)c(C)nc21`, the Potency result is “inactive”.

For the compound `CN(CC(=O)NCc1ccc(Cl)cc1)S(=O)(=O)c1cccs1`, the Potency result was “inactive”.

Turning to `CC1=NN(Cc2ccccc2)C(=O)/C1=C/c1ccc(N(C)C)cc1`, the Potency result is “inactive”.

Turning to `S=C(NCCc1ccccc1)Nc1ccccc1`, the Potency was 3.16 µM (active).

Take `C[n+]1cc(-c2ccccc2)oc1-c1ccccc1`: the Potency result is “inactive”.

With `CC1CCN(CCCn2c(SCC(=O)NC3CCCC3)nc3ccccc3c2=O)CC1`, the Potency result was “inactive”.

For the compound `C=CCn1c(=S)[nH]c2scc(-c3ccco3)c2c1=O`, the Potency is 1.58 µM (active).

As to `O=C(C1CC1)N1N=C(c2ccc(Br)cc2)CC1(O)C(F)(F)F` (stereo not drawn), the Potency entry was “inactive”.

Regarding `CN=C1S/C(=C\c2c(OC)cc(OC)cc2OC)C(=O)N1C`, the Potency entry is “inactive”.

As for `C=CCOc1ccc(/C=C2/C(=O)ON=C2C)cc1OCC`, the Potency result was “inactive”.

In the case of `Brc1ccccc1/C=N/Nc1nc2ccccc2o1`, the Potency was 2.51 µM (active).

With `CCOC(=O)C1CCN(C(=O)C2CCCN(S(=O)(=O)c3ccc(OC)c(Cl)c3)C2)CC1` (stereo not drawn), the Potency result was “inactive”.

`COc1ccc(C(=O)Nc2ccc(C(=O)NCC3CCCO3)cc2)c(OC)c1OC` (stereo not drawn): the Potency entry was “inactive”.

In the case of `Cc1cc2[nH]ncc2cc1NC(=S)NC(=O)c1ccccc1`, the Potency entry was “inactive”.

In the case of `CCCC(=O)Nc1nnc(-c2ccccc2)o1`, the Potency is 7.94 µM (active).

For `COc1cccc(/C=N/NC(=O)c2[nH]nc3c2CCc2ccccc2-3)c1O`, the Potency was 0.794 µM (active).

As to `O=C(/C=C/c1cn(-c2ccccc2)nc1-c1ccc2c(c1)OCCO2)NCCCN1CCOCC1`, the Potency was 17.8 µM (active).

For `CC1CC(=S)Nc2ccccc2N1Cc1ccccc1` (stereo not drawn), the Potency is 1.41 µM (active).

`CCC(C)(C)NC(=O)CN(C(=O)CCC(=O)Nc1nccs1)c1ccc2c(c1)OCO2`: the Potency result was “inactive”.

`Cc1ccc(S(=O)(=O)Nc2nc(C)cc(N/N=C/c3ccc(O)cc3)n2)cc1`: the Potency result is “inactive”.

As to `CC(=O)Nc1ccc(NC(=S)NC(=O)/C=C/c2ccccc2)cc1`, the Potency entry is “inactive”.

Consider `COc1ccc(CNS(=O)(=O)c2ccc(-c3cnc(C4CC4)o3)cc2)cc1`, for which the Potency result is “inactive”.

Take `COc1cccc(C(=O)Nc2nnc(S(=O)(=O)N(C)c3ccccc3)s2)c1`: the Potency result is “inactive”.

Regarding `O=C1CCCc2c1nc(-c1cccc(Cl)c1)n2O`, the Potency entry was “inactive”.

As to `COCCn1c(-c2ccc(OC)c(OC)c2)nc2ccccc21`, the Potency result was “inactive”.

In the case of `CC(NC(=O)C(=O)N/N=C/c1ccc(Cl)cc1)c1ccccc1` (stereo not drawn), the Potency entry was “inactive”.

For `O=C(Nc1ccc(C(=O)O)c(O)c1)c1ccccc1`, the Potency result was “inactive”.

For `O=C(N/N=C/c1c[nH]c2ccccc12)c1cc2ccccc2o1`, the Potency entry was “inactive”.

For `Cc1ccc(-n2ncc(C(=O)NC3CC3)c2C2CCN(C(=O)OC(C)(C)C)CC2)c(C)c1`, the Potency result was “inactive”.

Consider `Cc1ccc(NC(=S)NC(=O)c2ccc(-c3ccccc3)cc2)c(C)c1`, for which the Potency is 4.47 µM (active).

On to `CC(NS(=O)(=O)c1ccccc1)c1n[nH]c(=S)n1-c1ccccc1` (stereo not drawn), for which the Potency entry is “inactive”.

With `Cc1cccc(C(=O)Nc2nnc(Cc3c[nH]c4ccccc34)s2)c1`, the Potency entry is “inactive”.

Turning to `CC/C(O)=C1\C(=O)CC(C)(C)CC1=NCCc1nc2ccccc2[nH]1`, the Potency result is “inactive”.

Consider `O=C(Nc1cccc2cccnc12)c1cccc(Cl)c1`, for which the Potency result was “inactive”.

As to `O=C(Cc1ccccc1Cl)N1CCOCC1`, the Potency result is “inactive”.

As to `Cc1ccc(-c2cc(C(F)(F)F)n3ncc(C(=O)N4CCCCC4c4cccnc4)c3n2)cc1` (stereo not drawn), the Potency entry was “inactive”.

On to `COC(=O)Cn1cc(/C=C/[N+](=O)[O-])c2ccccc21`, for which the Potency is 10 µM (active).

For `COc1ccccc1-c1sc2ccccc2c1-c1ccc(C(C)=O)cc1`, the Potency result was “inactive”.

`CCCCC(CC)CNC(=O)CCCCn1c(=O)[nH]c2ccsc2c1=O` (stereo not drawn): the Potency entry was “inactive”.

`Brc1ccc(Nc2c3c(nc4ncnn24)CCC3)cc1`: the Potency was 12.6 µM (active).

Take `C/C(=N\NC(=O)c1nc(C)cc(C)n1)c1ccccc1`: the Potency result is “inactive”.

Regarding `C=CCN1CCN(C(=O)CCCc2ccccc2)CC1`, the Potency was 5.62 µM (active).

Take `COC(=O)c1ccccc1NC(=O)CSc1nc2c(c(=O)[nH]1)CCC2`: the Potency result is “inactive”.

`COc1ccc(NS(=O)(=O)c2cc(C(=O)Nc3ccccc3C(=O)O)ccc2C)cc1`: the Potency result is “inactive”.

As to `CCOC(=O)[C@@H]1[C@H]2COc3cc(OC)ccc3[C@H]2N2C(=O)N(c3ccc(F)cc3)C(=O)[C@]12C`, the Potency entry is “inactive”.

As to `Cc1ccc(C(CNC(=O)Nc2cccc(C)c2)N2CCN(C)CC2)cc1` (stereo not drawn), the Potency result was “inactive”.
